Activity remaining data for 40 compounds are collected here from PubChem BioAssay.

SMILES strings stand for the structures. A number with no mark means an inactive call. The rule behind the calls is not given here.

This assay relates to Aerobactin synthetase IucA (Klebsiella pneumoniae hvKP1). The assay can be described thus: IucA enzyme inhibition, primary screen, biochemical, Spectrum library (AID 1346200).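 Note: 100% = wells without compound and 0% = wells lacking enzyme.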 The following applies: malachite green pyrophosphate, A620, at 8 µM, stronger effect = lower value.
As to `C=CC(C1=CC(=O)C(OC)=CC1=O)c1ccccc1` (stereo not given), the activity remaining was 113%.
The figure for `NC(C(=O)O)C(O)C(=O)O` (stereo not given) is 97.5%; for `CC(=O)N1CCN(c2ccc(OCC3CO[C@](Cn4ccnc4)(c4ccc(Cl)cc4Cl)O3)cc2)CC1` (stereo not given in full) it is 97%; for `COc1cccc2c1CCC1CC(=O)CC[C@]21C` (stereo not given in full) it is 119%.
For `C=CC(C1=CC(=O)C(OC)=CC1=O)c1ccc(OC)cc1` (stereo not given) the value was 109%; for `CC(C)(C)NC[C@@H](O)COc1nsnc1N1CCOCC1`, 99.4%; for `O[C@H]1[C@H](O)[C@@H](O)C2OC[C@H]1O2`, 119%.
The figure for `COc1cc(O)c(C)c(O)c1` is 112%.
As to `CC(=O)Oc1cc(OC(C)=O)c2c(c1)O[C@H](c1ccc(OC(C)=O)c(OC(C)=O)c1)[C@H](OC(C)=O)C2`, the activity remaining is 108%.
For `CO[C@]12C[C@@H](COC(=O)c3cncc(Br)c3)CN(C)[C@@H]1Cc1cn(C)c3cccc2c13`, the activity remaining was 108%.
The figure for `FC(F)(F)COCC(F)(F)F` is 120%; for `O=C(/C=C/c1ccccc1)c1ccc(O)cc1` it is 95.4%.
For `N[C@@H](Cc1cc(I)c(Oc2ccc(O)c(I)c2)c(I)c1)C(=O)O` the value was 125%.
For `CCOC(=O)c1c(C)cc(OC)cc1O` the value was 110%.
Consider `C[N+]1(C)C2CC[C@H]1CC(OC(=O)C(O)c1ccccc1)C2` (stereo not given in full), for which the activity remaining was 95%.
The figure for `NCCC(=O)N[C@@H](Cc1cnc[nH]1)C(=O)O` is 106%; for `CC(C)(S)C(N)C(=O)O` (stereo not given) it is 128%; for `NC[C@H]1O[C@H](O[C@H]2[C@H](O)[C@@H](O[C@H]3O[C@H](CO)[C@@H](O)[C@H](N)[C@H]3O)[C@H](N)C[C@@H]2N)[C@H](N)C[C@@H]1O` it is 97%.
For `C[C@]12C=CC(=O)C=C1CCC1C2[C@@H](O)C[C@@]2(C)C1CC[C@]2(O)C(=O)COC(=O)CCC(=O)O` (stereo not given in full), the activity remaining was 111%.
The figure for `CC(=O)O[C@H]1CC[C@@]2(C)C(CC[C@]3(C)C2C(=O)C=C2C4[C@@H](C)[C@H](C)CC[C@]4(C(=O)O)CC[C@]23C)C1(C)C` (stereo not given in full) is 113%; for `C[C@]12C=CC(=O)C=C1CCC1C2[C@@H](O)C[C@@]2(C)C1CC[C@]2(O)C(=O)COP(=O)(O)O` (stereo not given in full) it is 117%.
For `Cc1ccc(S(=O)(=O)NC(=O)NN2CC3CCCC3C2)cc1` (stereo not given) the value was 121%; for `O=c1cc(-c2ccccc2O)oc2cc(O)ccc12`, 100%; for `O=c1oc2c(O)c(O)cc3c(=O)oc4c(O)c(O)cc1c4c23`, 91.8%.
For `CC(=O)O[C@]1(C(C)=O)CCC2C3C=C(Cl)C4=CC(=O)[C@@H]5C[C@@H]5[C@]4(C)C3CC[C@@]21C` (stereo not given in full), the activity remaining was 101%.
Regarding `CC[C@H]1OC(=O)[C@H](C)[C@@H](O[C@H]2C[C@@](C)(OC)[C@@H](O)[C@H](C)O2)[C@H](C)[C@@H](O[C@@H]2O[C@H](C)C[C@H](N(C)C)[C@H]2O)[C@](C)(O)C[C@@H](C)C(=O)[C@H](C)[C@@H](O)[C@]1(C)O`, the activity remaining was 117%.
For `CCS(=O)(=O)CCn1c([N+](=O)[O-])cnc1C` the value was 124%; for `CC(C(=O)O)c1ccc(-c2ccccc2)c(F)c1` (stereo not given), 104%; for `Cn1cc[nH]c1=S`, 99.8%.
The figure for `CCC(=O)NCC[C@@H]1CCc2ccc3c(c21)CCO3` is 120%; for `c1ccc2c(c1)CN1CCCC1=N2` it is 99.8%.
The figure for `CN1CCCC(n2nc(Cc3ccc(Cl)cc3)c3ccccc3c2=O)CC1` (stereo not given) is 106%.
For `COC(=O)CC1C(C)(C)C(OC(C)=O)[C@@H]2[C@@H](OC(C)=O)[C@]34O[C@@]2(O)[C@]1(C)C3CC[C@]1(C)C4=CC(=O)O[C@H]1c1ccoc1` (stereo not given in full), the activity remaining was 124%.
The figure for `CC1(C)CC[C@]2(C(=O)O)CC[C@]3(C)C(=CCC4[C@@]5(C)CC[C@@H](O)C(C)(C)C5CC[C@]43C)C2C1` (stereo not given in full) is 118%; for `COc1ccc2c(c1)[C@@]1(C)CCC(=O)C[C@H]1CC2` it is 101%.
Regarding `O=c1[nH]c2cc(Cl)c(Cl)cc2[nH]c1=O`, the activity remaining was 121%.
With `O=C(O)c1ccccc1`, the activity remaining was 115%.
For `COc1ccc(-c2cc(=O)c3c(O)c(OC)c(O[C@H]4O[C@H](CO[C@@H]5O[C@@H](C)[C@H](O)[C@@H](O)[C@H]5O)[C@@H](O)[C@H](O)[C@H]4O)cc3o2)cc1`, the activity remaining is 109%.
Consider `C#CCCCCCCCCCCCc1ccco1`, for which the activity remaining was 113%.
The figure for `COc1c(CC(=O)c2cc3c(cc2O)OC(C)(C)C(O)C3)ccc2c1C=CC(C)(C)O2` (stereo not given) is 96.2%.
